MITF inh – human MITF inhibition, primary screen | O75030 | AlphaScreen MITF homodimerization, bead proximity signal | inhibition, % at 2.6 µM | 650,000 compounds, 0.91% hits | AID 1259374; in the data active = inhibition above about 50%;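 also: 0% = vehicle wells with protein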
GPR151 activ – activates the human receptor GPR151; AID 1508602; 650,000 compounds, 1% hits; activation, % at 11.2 µM; PathHunter beta-arrestin GPR151 cells, luminescence; Q8TDV0; in the data active = activation above about 4.9%;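 also: 0% = median of compound wells and 100% = cells with positive control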
TEAD-YAP inh – TEAD-YAP interaction inhibition. HEK-TIYL cells, TEAD-Gal4/YAP UAS-luciferase luminescence. 640,000 compounds, 1.4% hits. inhibition, % at 9.12 µM; in the data active = inhibition above about 32%;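 also: 0% = median of test compound wells and 100% = reference inhibitor wells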
FBW7 act – human FBW7 E3 ligase activation, primary screen | Q969H0 | AlphaScreen FBW7–phospho-cyclin E peptide binding, activator screen | normalized activity (activation), % at 26.1 µM | 650,000 compounds, 0.13% hits; in the data active = normalized activity above about 1.9%;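 also: purified mutant Fbw7 with reduced substrate affinity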
Target sequence (Q969H0 whole entry, looked up): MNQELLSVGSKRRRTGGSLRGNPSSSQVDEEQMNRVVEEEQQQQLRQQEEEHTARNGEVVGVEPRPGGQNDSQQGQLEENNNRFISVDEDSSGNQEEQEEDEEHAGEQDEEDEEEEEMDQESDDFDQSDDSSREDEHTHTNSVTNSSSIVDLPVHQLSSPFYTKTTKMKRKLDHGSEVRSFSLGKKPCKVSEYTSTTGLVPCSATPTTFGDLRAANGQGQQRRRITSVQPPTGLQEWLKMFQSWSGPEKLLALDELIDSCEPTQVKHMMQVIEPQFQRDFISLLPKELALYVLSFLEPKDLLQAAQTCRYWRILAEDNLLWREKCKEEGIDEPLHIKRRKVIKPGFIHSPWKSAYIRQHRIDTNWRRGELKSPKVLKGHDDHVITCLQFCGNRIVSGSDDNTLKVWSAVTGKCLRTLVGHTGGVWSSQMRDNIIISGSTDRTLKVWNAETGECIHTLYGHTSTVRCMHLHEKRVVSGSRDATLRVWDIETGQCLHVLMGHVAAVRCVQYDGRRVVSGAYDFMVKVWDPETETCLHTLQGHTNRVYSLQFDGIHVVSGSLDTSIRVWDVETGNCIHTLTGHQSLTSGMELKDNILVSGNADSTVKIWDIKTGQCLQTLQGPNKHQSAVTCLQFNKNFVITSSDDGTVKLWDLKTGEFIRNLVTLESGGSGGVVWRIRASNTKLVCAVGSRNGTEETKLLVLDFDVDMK
MITF inh conf – human MITF inhibition, confirmation; shares compounds with MITF inh; AlphaScreen MITF homodimerization, biotin/His-MITF beads; inhibition, % at 2.6 µM; 4,700 compounds, 16% hits;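 active = inhibition above a cutoff derived from the DMSO control wells, cut at about 28% in these data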;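 also: 0% = MITF dimer wells with DMSO only; inhibitors lower the bead chemiluminescence by keeping MITF from dimerizing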
AlphaScreen intf2 – AlphaScreen optical interference, counter-screen. shares compounds with MITF inh. inhibition, % at 2.6 µM. 4,700 compounds, 7.6% hits. LysRS AlphaScreen counterscreen, signal interference, triplicate;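 active = inhibition above a cutoff derived from the DMSO control wells, cut at about 30% in these data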
Starred values were filed as active, the others as inactive; . = not tested or not shown. Compounds with a hit are over-represented: about 3.5% of the library has one in this group of screens.

SMILES	MITF inh	GPR151 activ	TEAD-YAP inh	FBW7 act	MITF inh conf	AlphaScreen intf2
CC1CCN(Cc2nc3c(c(=O)n(C)c(=O)n3C)n2Cc2ccc(F)cc2)CC1	51*	1	2	0	6	13
COC(=O)C1=CN(C23CC4CC(CC(C4)C2)C3)C=C(C(=O)OC)C1c1ccc(OC(F)(F)F)cc1	6	0	8	1	.	.
CCN1C=CC(=C(/C=C2\C=CC=CC2=O)CS(=O)(=O)O)C=C1	65*	0	3	0	3	-1
CCN(CC(=O)Nc1ccccc1C(F)(F)F)CC(=O)NC1CCCc2ccccc21 (stereo unspecified)	81*	-1	-6	0	1	3
O=C(O)c1c[nH]c2c(Cl)c(Cl)ccc2c1=O	32	1	-5	-1	.	.
COc1cccc(C(=O)N2CCN(Cc3ccccc3C(F)(F)F)CC2)c1	71*	1	-9	0	12	11
O=C(/C=C/c1ccc(-c2ccc(F)cc2)o1)c1ccco1	58*	0	-64	0	77*	40*
COc1ccc(/C=C\C(=O)Nc2c3c(nn2-c2cccc(Cl)c2)CSC3)cc1OC	-9	0	-13	0	.	.
N#Cc1c(C(F)(F)F)cc(-c2cccs2)nc1SCC(=O)O	6	0	9	0	.	.
O=C(C(c1ccccc1)c1ccccc1)N1CCN(Cc2ccncc2)CC1	62*	-1	4	0	-8	-10
CC(=O)N1CC(C)Oc2cc(S(=O)(=O)Nc3ccccc3Cl)ccc21 (stereo unspecified)	0	1	4	0	.	.
COCc1ccc(C(=O)NCc2c(C)ncc3c2CCN(C(=O)c2cccc(C)c2)C3)o1	-1	-1	4	0	.	.
CCN(CC)CC(O)CN1CCN(S(=O)(=O)c2ccc(Cl)cc2)CC1 (stereo unspecified)	61*	0	6	0	8	7
Cc1cc(C)c(OCC(=O)N(Cc2ccco2)C2CCS(=O)(=O)C2)c(C)c1 (stereo unspecified)	2	-1	4	0	.	.
CC1CN=C(N(C)C(=O)Nc2cccc(Cl)c2)S1 (stereo unspecified)	2	-1	-20	0	.	.
C=CCc1cc(C)ccc1OCCOCCNCCN(C)C	51*	0	-4	0	7	20
COc1ccc(/C=N/NC(=O)c2ccc(CN)cc2)c(OC)c1OC	0	1	0	0	.	.
C/C=C/c1ccc(OCC(O)CN2CCN(Cc3ccc4c(c3)OCO4)CC2)c(OC)c1 (stereo unspecified)	64*	2	6	0	15	14
O=C(O)c1c[nH]c2c(ccc3cccnc32)c1=O	121*	-1	.	.	98*	101*
Nc1nc(CSc2nnc(-c3cccc(F)c3)n2-c2ccccc2)nc(N2CCOCC2)n1	51*	-1	-9	0	7	7
NS(=O)(=O)c1ccc(CNc2ccc3ncc(-c4cccc(C(=O)O)c4)n3n2)cc1	69*	1	0	0	9	11
COc1ccc(CN2CCN(C(=O)c3cccnc3)CC2)cc1	52*	0	-3	0	-3	-9
COc1ccccc1N1CCN(Cc2cc3c(cc2[N+](=O)[O-])OCO3)CC1	-9	2	-3	0	.	.
Cc1cccc(N2C(=O)c3oc4ccc(Cl)cc4c(=O)c3C2c2cccnc2)n1 (stereo unspecified)	6	1	6	0	.	.
CCCCc1nc2ccccc2c(NC(=O)CN2CCN(C(=O)c3ccccc3)CC2)c1CCC	62*	4	0	0	16	22
SMILES	MITF inh	GPR151 activ	TEAD-YAP inh	FBW7 act	MITF inh conf	AlphaScreen intf2
Cc1nn2c(N)c(-c3ccc(Cl)cc3)cnc2c1-c1ccccc1	16	0	4	1	.	.
Cc1ccc(-c2nc3ccccc3[nH]2)cc1NC(=O)c1oc(=O)c2ccccc2c1-c1ccccc1	10	0	-9	0	.	.
CCCCOc1ccc(/C=C2\C(=O)ON=C2c2ccc(Cl)cc2)cc1	24	-1	9	0	.	.
CC1CC(=O)c2cnc(N3CCN(Cc4ccccc4)CC3)nc2C1 (stereo unspecified)	10	-1	-7	1	.	.
COCCn1nnnc1C(c1cccs1)N1CCN(c2ccc(OC)cc2)CC1 (stereo unspecified)	-2	-1	-7	0	.	.
Cc1ccc(Cl)cc1NC(=O)CO/N=C(\N)c1ccccc1	8	-1	-10	0	.	.
CN(C)CCCN1C(=O)C(=O)/C(=C(\O)c2ccccc2)C1c1ccncc1 (stereo unspecified)	7	1	-7	0	.	.
COc1ccc(CN2CCN(Cc3ccco3)CC2)cc1	71*	-1	-21	0	9	9
Clc1cc(Cl)c(OCCCN2CCNCC2)c(Cl)c1	56*	2	-4	-1	-10	-2
CCN1CCN(CCCCOc2ccc3c(c2)CCC3)CC1	42	0	6	0	.	.
O=C(O)c1ccc(S(=O)(=O)c2ccc(C(=O)O)cc2)cc1	-1	-1	-7	0	.	.
CCC(C)c1ccccc1OCCCN1CCN(CC)CC1 (stereo unspecified)	63*	0	5	0	14	19
CCOc1cc(CN2CCN(S(=O)(=O)c3ccccc3[N+](=O)[O-])CC2)ccc1OC	66*	2	-10	0	9	13
CCCCN(c1ccccc1)c1ncnc2c1cnn2C	-12	0	-15	0	.	.
CN1C/C(=C/c2ccco2)C(=O)/C(=C/c2ccco2)C1	28	0	3	0	.	.
O=C1OC(OC(=O)c2ccco2)C(Nc2ccccc2)=C1Cl (stereo unspecified)	71*	-1	-2	0	-25	-7
CCOC(=O)C1=C(c2ccccc2)N=c2s/c(=C\c3ccc(N4CCOCC4)o3)c(=O)n2C1c1ccc(OCC)cc1 (stereo unspecified)	5	0	3	0	.	.
Clc1cc(CNC2CCN(Cc3ccccc3)CC2)cc2c1OCCO2	58*	0	3	0	10	10
CCOC(=O)c1ccoc1CN1CCN(C/C=C/c2ccccc2)CC1	79*	-1	-5	0	16	-1
CCOc1cccc2cc(C(=O)Nc3cc(C)no3)oc12	5	1	1	0	.	.
c1cnc(N2CCN(Cc3c[nH]c4ccccc34)CC2)nc1	10	0	4	0	.	.
CC1CCC(N2CCN(Cc3ccc(Cl)cc3)CC2)CC1 (stereo unspecified)	69*	-1	-10	0	11	17
Cc1ccccc1-n1c(SCC(=O)N2CCCC(C)C2)nnc1-c1cccnc1 (stereo unspecified)	7	2	3	0	.	.
COc1cc(CN2CCN(Cc3ccccc3F)CC2)cc2c1OCO2	81*	-1	-6	0	0	6
COC(=O)c1cccc(NC(=O)CC2CCS(=O)(=O)C2)c1 (stereo unspecified)	-6	-1	0	0	.	.
CSc1ccc(CN2CCN(S(=O)(=O)c3ccccc3[N+](=O)[O-])CC2)cc1	57*	-2	-1	0	10	17
Cc1ccc(CN2CCN(c3ccccn3)CC2)cc1	44	0	6	1	.	.
COc1ccc(C(=O)N2CCN(Cc3ccco3)CC2)cc1	55*	1	-4	0	-13	6
CCCCC[C@H](O)/C=C/[C@H]1C(=O)C[C@H](O)[C@@H]1C/C=C\CCCC(=O)OCC(O)CO (stereo partly specified)	71*	1	.	.	-6	-3
CCOC(=O)CSC1=C(C#N)C(c2ccc(C)cc2)CC(=O)N1 (stereo unspecified)	9	-1	1	0	.	.

Screens as filed in PubChem BioAssay.
